Our source for the growth inhibition, inhibition and outcome values is PubChem BioAssay.

The nature of test [1]: antimalarial activity against Dd2 strain (AID 2302;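 active = growth inhibition above 50% at the single 2 µM test dose, taken to imply half-maximal potency below 2 µM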;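 note: 0% = DMSO untreated growth and 100% = chloroquine plus artemisinin killed control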). The following applies: P. falciparum Dd2 in RBCs, LDH growth readout, 72 h; at 2 µM; hits give high values.
A short description of test [2]: human hepatoma cell viability loss – ATP luminescence, cytotoxicity control for P. falciparum antimalarial project, primary screen (AID 2303;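 active = inhibition above 50%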;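 note: 0% = DMSO wells and 100% = digitonin-killed cells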). The following applies: HepG2 viability, 24-48 h, at 10 µM, hits give high values.
Test [3] addresses L-lactate dehydrogenase (Plasmodium falciparum (isolate CDC / Honduras)) (UniProt Q27743). The experiment in a line: PfLDH activity inhibition – cell lysate, 3D7 strain, counter-screen for P. falciparum growth inhibition project (AID 2304).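 Note: 0% = vehicle and 100% = reference inhibitor.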 The following applies: P. falciparum 3D7 crude extract, LDH APAD/NBT absorbance; at 2 µM; hits give high values. Background: A counterscreen serves to expose hits that act by an unwanted route or on another target.

Test [4] can be described thus: inhibition of 3D7 malaria parasite growth – strain 3D7 (AID 2306).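 Note: 0% = DMSO wells and 100% = chloroquine plus artemisinin control wells.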 Particulars: P. falciparum 3D7 erythrocytic growth, LDH absorbance, 72 h; at 2 µM; hits give high values.
For test [5], the target named is Calcium-dependent protein kinase 1 (Plasmodium falciparum (isolate 3D7)) (UniProt P62344). The test is described as follows: PfCDPK1 kinase inhibitors, biochemical, TCAMS library (AID 1159585; cut-off not given, nearly all actives have IC50 up to about 0.98 µM;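 note: inhibitors leave more ATP so luminescence rises with inhibition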). The following applies: recombinant PfCDPK1, Kinase-Glo ATP depletion luminescence.
Test [6] deals with Plasmodium falciparum protein kinase 6 (PK6, PF3D7_1337100) (UniProt Q8IDW1). The experiment in a line: PfPK6 kinase inhibitors, biochemical, TCAMS library (AID 1159586). The following applies: recombinant PfPK6, Kinase-Glo ATP depletion luminescence. Background: Kinase-Glo reads ATP consumption through a luciferase reaction.
In test [7] the target is Protein kinase 7 (PK7), Plasmodium falciparum 3D7 (PF3D7_0213400) (UniProt Q7YTF7). The experiment in a line: inhibition of Plasmodium PK7 catalytic activity – biochemical, TCAMS antimalarial set, Kinase-Glo luminescence (AID 1159587). Particulars: recombinant PfPK7, Kinase-Glo ATP depletion luminescence.
Test [8] deals with Calcium-dependent protein kinase 4 (Plasmodium falciparum (isolate 3D7)) (UniProt Q8IBS5). The test is described as follows: PfCDPK4 kinase inhibitors, biochemical, TCAMS library (AID 1159588; cut-off not given, nearly all actives have IC50 up to about 0.91 µM). The following applies: recombinant PfCDPK4, Kinase-Glo ATP depletion luminescence.

Structures are written as SMILES. Unmarked numbers belong to inactive results. For some of these results: Potency and affinity values are given separately. Activity calls are given as the source filed them. Unless noted, the rule behind the calls is not given here.

Sequence of L-lactate dehydrogenase (Plasmodium falciparum (isolate CDC / Honduras)) (Q27743 whole entry, looked up): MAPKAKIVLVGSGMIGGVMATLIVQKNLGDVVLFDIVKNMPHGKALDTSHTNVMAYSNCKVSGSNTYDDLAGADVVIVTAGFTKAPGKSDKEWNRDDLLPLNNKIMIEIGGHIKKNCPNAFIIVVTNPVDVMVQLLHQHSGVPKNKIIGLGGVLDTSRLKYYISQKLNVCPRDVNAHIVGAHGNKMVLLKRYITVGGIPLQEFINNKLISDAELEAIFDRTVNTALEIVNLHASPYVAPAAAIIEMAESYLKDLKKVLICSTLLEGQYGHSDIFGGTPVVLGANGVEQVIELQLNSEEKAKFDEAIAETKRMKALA
Sequence of Calcium-dependent protein kinase 4 (Plasmodium falciparum (isolate 3D7)) (Q8IBS5 whole entry, looked up): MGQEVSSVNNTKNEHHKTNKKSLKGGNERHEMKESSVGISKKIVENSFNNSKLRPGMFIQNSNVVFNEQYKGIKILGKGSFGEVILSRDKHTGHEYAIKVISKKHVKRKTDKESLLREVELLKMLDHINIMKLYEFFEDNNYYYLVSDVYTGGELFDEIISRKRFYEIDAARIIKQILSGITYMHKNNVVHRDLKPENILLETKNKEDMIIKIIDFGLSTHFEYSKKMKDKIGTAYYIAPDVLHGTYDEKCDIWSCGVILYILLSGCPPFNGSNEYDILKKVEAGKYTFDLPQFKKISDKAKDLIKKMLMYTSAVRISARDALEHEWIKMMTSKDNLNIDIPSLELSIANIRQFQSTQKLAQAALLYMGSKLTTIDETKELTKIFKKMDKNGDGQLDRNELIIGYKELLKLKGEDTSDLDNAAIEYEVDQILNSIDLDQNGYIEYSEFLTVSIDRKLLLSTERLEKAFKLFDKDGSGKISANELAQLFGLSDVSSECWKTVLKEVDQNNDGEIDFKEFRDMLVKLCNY
Sequence of Plasmodium falciparum protein kinase 6 (PK6, PF3D7_1337100) (Q8IDW1 1-305): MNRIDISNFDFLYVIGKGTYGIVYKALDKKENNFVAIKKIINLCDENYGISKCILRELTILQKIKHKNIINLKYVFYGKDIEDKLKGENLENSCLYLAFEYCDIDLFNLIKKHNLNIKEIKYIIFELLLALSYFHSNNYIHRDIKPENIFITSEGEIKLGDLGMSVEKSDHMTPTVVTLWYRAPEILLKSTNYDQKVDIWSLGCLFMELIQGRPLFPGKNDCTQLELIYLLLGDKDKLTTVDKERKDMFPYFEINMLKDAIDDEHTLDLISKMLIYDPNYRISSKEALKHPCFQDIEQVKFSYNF
Sequence of Calcium-dependent protein kinase 1 (Plasmodium falciparum (isolate 3D7)) (P62344 whole entry, looked up): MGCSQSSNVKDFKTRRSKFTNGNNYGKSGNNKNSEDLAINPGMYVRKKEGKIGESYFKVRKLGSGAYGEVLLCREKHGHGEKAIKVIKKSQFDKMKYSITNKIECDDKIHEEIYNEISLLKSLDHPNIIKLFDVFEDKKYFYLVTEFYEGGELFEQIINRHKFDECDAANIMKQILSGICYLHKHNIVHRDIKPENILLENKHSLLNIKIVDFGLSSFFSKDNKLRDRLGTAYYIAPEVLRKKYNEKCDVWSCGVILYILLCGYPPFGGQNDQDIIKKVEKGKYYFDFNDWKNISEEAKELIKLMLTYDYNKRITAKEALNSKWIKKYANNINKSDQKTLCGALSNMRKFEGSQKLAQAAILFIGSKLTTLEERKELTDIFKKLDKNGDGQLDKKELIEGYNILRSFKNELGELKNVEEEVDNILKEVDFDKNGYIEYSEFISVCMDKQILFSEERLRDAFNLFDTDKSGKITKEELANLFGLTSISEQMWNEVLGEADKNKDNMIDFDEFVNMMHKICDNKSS
Sequence of Protein kinase 7 (PK7), Plasmodium falciparum 3D7 (PF3D7_0213400) (Q7YTF7 1-343): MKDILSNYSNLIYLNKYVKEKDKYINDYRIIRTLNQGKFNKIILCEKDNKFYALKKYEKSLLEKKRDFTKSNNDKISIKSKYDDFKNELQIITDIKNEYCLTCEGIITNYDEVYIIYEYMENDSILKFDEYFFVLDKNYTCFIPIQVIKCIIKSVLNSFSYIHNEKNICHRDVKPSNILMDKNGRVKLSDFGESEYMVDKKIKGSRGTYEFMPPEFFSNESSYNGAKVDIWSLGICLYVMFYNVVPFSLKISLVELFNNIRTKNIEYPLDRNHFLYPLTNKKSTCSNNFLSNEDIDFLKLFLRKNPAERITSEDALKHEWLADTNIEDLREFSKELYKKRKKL

`CCCOc1ccc(CCNCCCCNCCc2ccc(OCCC)c3ccccc23)c2ccccc12`: the growth inhibition is 52% (active) in test [1] and 93% (active) in test [4]. Also, the inhibition (in general, the change of the read-out against control, counted positive when it falls) in test [2] was 100% (active); in test [3], 7%. In addition, the outcome in test [5], in test [6], in test [7] and in test [8] was inactive.

On to `COc1cc(NC2=NS(=O)(=O)c3cc(Cl)ccc3N2C)cc(OC)c1OC`, for which the growth inhibition is 100% (active) in test [1] and 101% (active) in test [4]. The inhibition in test [2] was -6%; in test [3] it was -2%. Besides, the result in test [5], in test [6], in test [7] and in test [8] was inactive.

Take `COc1ccc(-c2csc(C(=O)NC3CCC(N4CCC(c5ccccc5C)CC4)CC3)c2)cc1` (stereo not given): the growth inhibition in test [1] was 99% (active); in test [4], 101% (active). The inhibition was 64% (active) in test [2] and -1% in test [3]. For the same molecule, the outcome in test [5], in test [6], in test [7] and in test [8] was inactive.

Take `O=C(Nc1ccc(OC2CCN(Cc3ccsc3)CC2)c(Cl)c1)c1ccco1`: the values for the growth inhibition in test [1] and in test [4] were 85% (active) and 87% (active), respectively. In addition, the inhibition was 7% in test [2] and -4% in test [3]. Further, the outcome in test [5], in test [6], in test [7] and in test [8] was inactive.

Turning to `CCOC(=O)c1ccc(N2CCN(CCCNC(=O)/C(=C/C=C/c3cc4cc(Cl)c(Cl)cc4[nH]3)OC)CC2)cc1`, the growth inhibition is 72% (active) in test [1] and 93% (active) in test [4]. Further, the inhibition in test [2] is 39%; in test [3], 4%. The outcome in test [5], in test [6], in test [7] and in test [8] was inactive.

`CC(C)CCN1CCC(Oc2ccc(NC(=O)c3ccc(F)cc3)cc2Cl)CC1`: the figures for the growth inhibition in test [1] and in test [4] were 88% (active) and 98% (active), respectively. For the same molecule, the inhibition in test [2] is 33%; in test [3] it was 4%. The outcome in test [5], in test [6], in test [7] and in test [8] was inactive.

Regarding `COc1ccc(-n2ncc(C(=O)N3CCC4(C3)C(=O)N(c3ccccc3)c3ccccc34)c2C)cc1` (stereo not given), the values for the growth inhibition in test [1] and in test [4] were 91% (active) and 88% (active), respectively. Further, the figures for the inhibition in test [2] and in test [3] were 45% and 0%, respectively. The result in test [5], in test [6], in test [7] and in test [8] was inactive.

As for `COc1cc(NC2CCCC(NCc3cn(S(=O)(=O)c4ccccc4)c4ccccc34)C2)nc2ccccc12` (stereo not given), the growth inhibition in test [1] is 61% (active); in test [4], 100% (active). In addition, the inhibition in test [2] is 4%; in test [3], 2%. In addition, the result in test [5], in test [6], in test [7] and in test [8] was inactive.

In the case of `CN(CCc1ccccc1)c1ncc(-c2cccc(CNCCC3CCCN3C)c2)cn1` (stereo not given), the growth inhibition is 98% (active) in test [1] and 92% (active) in test [4]. The inhibition was 99% (active) in test [2] and -1% in test [3]. In addition, the outcome in test [5], in test [6], in test [7] and in test [8] was inactive.

`CCCc1cc(=O)[nH]c(-n2nc(C)cc2NC(=O)CC(c2ccccc2)c2ccccc2)n1`: the results for the growth inhibition in test [1] and in test [4] were 88% (active) and 97% (active), respectively. Further, the inhibition is 39% in test [2] and 4% in test [3]. Also, the outcome in test [5], in test [6], in test [7] and in test [8] was inactive.

For `CCCCCN1CCCN(Cc2cccc(NC(=O)c3ccc(Cl)c(Cl)c3)c2)CC1`, the growth inhibition in test [1] was 28%; in test [4], 89% (active). The inhibition is 30% in test [2] and 0% in test [3]. The outcome in test [5], in test [6], in test [7] and in test [8] was inactive.

Take `Cc1cc(NN=Cc2ccc(Cl)cc2)c2cc(C(F)(F)F)ccc2n1`: the growth inhibition in test [1] is 32%; in test [4], 91% (active). Further, the inhibition in test [2] was 0%; in test [3], -5%. In addition, the result in test [5], in test [6], in test [7] and in test [8] was inactive.

With `COc1cc2c(cc1C=CC(=O)N1CCN(Cc3nc4sc(C)c(C)c4c(=O)[nH]3)CC1)OC(C)C2` (stereo not given), the growth inhibition in test [1] is 87% (active); in test [4], 82% (active). Moreover, the inhibition in test [2] was -1%; in test [3], -9%. Further, the outcome in test [5], in test [6], in test [7] and in test [8] was inactive.

In the case of `Oc1ccc(CCCNc2nc(NCc3cccc4ccccc34)nc(N3CCCNCC3)n2)cc1`, the growth inhibition in test [1] is 62% (active); in test [4] it was 96% (active). In addition, the inhibition is 98% (active) in test [2] and -2% in test [3]. The result in test [5], in test [6], in test [7] and in test [8] was inactive.

Regarding `COc1cccc(CNC(=O)c2cccc(-c3ccc(CN4CCC(N5CCCC5)CC4)cc3)n2)c1`, the growth inhibition is 76% (active) in test [1] and 101% (active) in test [4]. Moreover, the figures for the inhibition in test [2] and in test [3] were 16% and 1%, respectively. Besides, the outcome in test [5], in test [6], in test [7] and in test [8] was inactive.

In the case of `c1ccc(-c2cc(NCCCCCCCCNc3cc(-c4ccccc4)nc4ccccc34)c3ccccc3n2)cc1`, the growth inhibition in test [1] is 72% (active); in test [4] it was 101% (active). For the same molecule, the inhibition in test [2] was 36%; in test [3], 1%. Further, the result in test [5], in test [6], in test [7] and in test [8] was inactive.

With `COc1cc(Cc2cnc(N)nc2N)cc(OCCCCC2SC(=O)NC2=O)c1Br` (stereo not given), the growth inhibition in test [1] is -2%; in test [4] it was 94% (active). Further, the inhibition in test [2] is 15%; in test [3], 4%. The outcome in test [5], in test [6], in test [7] and in test [8] was inactive.

On to `CCCCCN1CCC(NS(=O)(=O)c2ccc(C(=O)Nc3cccc(C(F)(F)F)c3)cc2)C1` (stereo not given), for which the figures for the growth inhibition in test [1] and in test [4] were 0% and 94% (active), respectively. Besides, the values for the inhibition in test [2] and in test [3] were 14% and -9%, respectively. Besides, the result in test [5], in test [6], in test [7] and in test [8] was inactive.

As to `CSCCCN1CCC(O)(c2ccc3oc(C(=O)Nc4ccc5sc(C)nc5c4)cc3c2)CC1`, the figures for the growth inhibition in test [1] and in test [4] were 69% (active) and 101% (active), respectively. Also, the figures for the inhibition in test [2] and in test [3] were 10% and 4%, respectively. Further, the result in test [5], in test [6], in test [7] and in test [8] was inactive.

Turning to `COc1c(C2CCN(CCCCNC(=O)c3ccc(-c4ccc(C#N)cc4)c(O)c3)CC2)ccc2c1CCCC2`, the growth inhibition in test [1] was 78% (active); in test [4], 100% (active). In addition, the inhibition in test [2] is 35%; in test [3] it was -2%. In addition, the result in test [5], in test [6], in test [7] and in test [8] was inactive.
